These results are taken from PMC5540273 (PLoS ONE, 2017).

Values joined by “and” are separate entries in the source; they are usually repeats but may differ in a detail not shown here. Equal entries are not always repeated. Where two headings read alike, the source gives them in different places.

In one test the test system is HPK1. The conditions noted are these: concentration: 1 μM, replicates: in singlicate, n = 1.
The subject of the next test is HUNK. The conditions noted are these: concentration: 1 μM, replicates: in singlicate, n = 1.
Another test has as its system ICK. The note with it: concentration: 1 μM, replicates: in singlicate, n = 1.
In a further test the test system is IGF1R. The note with it: concentration: 1 μM, replicates: in singlicate, n = 1.
In the next test the test system is T1, IKK-alpha.
T1 construct: gene CHUK
The note with it: concentration: 1 μM, replicates: in singlicate, n = 1.

The next test has as its system T2, IKK-beta.
T2 construct: gene IKBKB
The note with it: concentration: 1 μM, replicates: in singlicate, n = 1.

Another test concerns T3, IKK-epsilon.
T3 construct: gene IKBKE
The conditions noted are these: concentration: 1 μM, replicates: in singlicate, n = 1.

Another test has as its system INSRR. The note with it: concentration: 1 μM, replicates: in singlicate; n = 1.
A further test deals with INSR. The note with it: concentration: 1 μM, replicates: in singlicate; n = 1.
For the next test, the system named is IRAK1. The conditions noted are these: concentration: 1 μM, replicates: in singlicate, n = 1.
For another test, the system named is IRAK3. The note with it: concentration: 1 μM, replicates: in singlicate; n = 1.
The test system of another test is IRAK4. The conditions noted are these: concentration: 1 μM, replicates: in singlicate; n = 1.
The subject of the next test is ITK. The note with it: concentration: 1 μM, replicates: in singlicate, n = 1.
Test [1] has as its system JAK1(JH1domain-catalytic). The conditions noted are these: concentration: 1 μM, replicates: in singlicate, n = 1.
Test [2] has as its system JAK1(JH2domain-pseudokinase). The note with it: concentration: 1 μM, replicates: in singlicate, n = 1.
In test [3] the test system is JAK2(JH1domain-catalytic). The conditions noted are these: concentration: 1 μM, replicates: in singlicate, n = 1.
The test system of test [4] is JAK3(JH1domain-catalytic). The conditions noted are these: concentration: 1 μM, replicates: in singlicate; n = 1.
The next test has as its system T4, JNK1.
T4 construct: gene MAPK8
The conditions noted are these: concentration: 1 μM, replicates: in singlicate, n = 1.

Another test relates to T5, JNK2.
T5 construct: gene MAPK9
The note with it: concentration: 1 μM, replicates: in singlicate; n = 1.

A further test relates to T6, JNK3.
T6 construct: gene MAPK10
The conditions noted are these: concentration: 1 μM, replicates: in singlicate; n = 1.
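Note: KINOMEscan kinase panel screen.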

For `NS(=O)(=O)CCc1cccc(Nc2nccc(-c3c(-c4cccc(NC(=O)c5c(F)cccc5F)c4)nn4ccccc34)n2)c1` [GSK336735], the “%Inh” value in the test on HPK1 was 56%; in the test on HUNK it was 0%; in the test on ICK, 0%; in the test with IGF1R it was 73%; in the test on IKK-alpha, 0%; with IKK-beta, 0%. Further, the “%Inh” value in the test with IKK-epsilon amounted to 33%; in the test on INSRR, 62%; with INSR, 39%; in the test on IRAK1, 0%; in the test on IRAK3 it was 16%; in the test on IRAK4, 9%. Also, the “%Inh” value with ITK is on record as 20%; in test [1] it was 18%; in test [2], 0%; in [3], 0%; in test [4], 77%; with JNK1, 36%. The “%Inh” value with JNK2 was 55%; in the test with JNK3 it was 16%.

Consider `Fc1ccc(-c2nn3c(OCC(F)(F)F)cccc3c2-c2ccncc2)cc1` [GW514784], for which the “%Inh” value in the test with HPK1 amounted to 6%; with HUNK, 31%; in the test on ICK it was 0%; with IGF1R, 0%; in the test on IKK-alpha, 0%; in the test on IKK-beta, 0%. Also, the “%Inh” value in the test on IKK-epsilon is given as 22%; in the test with INSRR it was 0%; in the test on INSR, 0%; with IRAK1, 19%; in the test with IRAK3 it was 0%; with IRAK4 it was 0%. Also, the “%Inh” value in the test with ITK turned out to be 9%; in test [1], 24%; in test [2], 14%; in [3], 4%; in [4], 0%; in the test on JNK1 it was 97.6%. The “%Inh” value with JNK2 and in the test on JNK3 was 99.9% throughout.

As for `C[C@@H](Oc1cc(-n2cnc3ccc(NC(=O)NC(C)(C)C)cc32)sc1C(N)=O)c1ccccc1Cl` [GSK346294], the “%Inh” value in the test with HPK1 turned out to be 35%; in the test on HUNK, 0%; with ICK it was 0%; with IGF1R, 0%; in the test on IKK-alpha, 0%; with IKK-beta it was 0%. In addition, the “%Inh” value in the test on IKK-epsilon is 23%; with INSRR, 0%; in the test on INSR, 0%; in the test on IRAK1, 15%; in the test on IRAK3 it was 12%; in the test with IRAK4, 0%. For the same molecule, the “%Inh” value amounted to 14% in the test on ITK; 2% in test [1]; 0% in [2]; 0% in test [3]; 0% in [4]; 0% with JNK1. Also, the “%Inh” value is recorded as 6% in the test with JNK2 and 0% in the test on JNK3.

`Cc1nnc(-c2ccc3occ(-c4ccc(C(C)O)cc4)c3c2)o1` (centres unmarked): the “%Inh” value in the test on HPK1 is given as 0%; in the test with HUNK, 0%; with ICK it was 0%; in the test on IGF1R it was 9%; with IKK-alpha it was 0%; with IKK-beta, 2%. Also, the “%Inh” value in the test on IKK-epsilon is 3%; with INSRR, 6%; in the test on INSR, 11%; with IRAK1 it was 31%; with IRAK3 it was 1%; in the test with IRAK4 it was 32%. For the same molecule, the “%Inh” value with ITK is reported as 14%; in [1] it was 0%; in [2], 5%; in test [3], 6%; in test [4], 9%; in the test on JNK1, 2%. Also, the “%Inh” value in the test with JNK2 and in the test with JNK3 was 0% in each case.

`CCCCCc1nc2c(N)ncnc2n1CCCCC` [SKF-97255]: the “%Inh” value with HPK1 was determined as 4%; in the test with HUNK, 26%; with ICK, 0%; with IGF1R, 0%; in the test with IKK-alpha, 0%; in the test on IKK-beta, 0%. For the same molecule, the “%Inh” value with IKK-epsilon, in the test with INSRR, in the test on INSR, with IRAK1, in the test with IRAK3 and in the test on IRAK4 was 0% in each case. Moreover, the “%Inh” value in the test on ITK amounted to 0%; in test [1], 0%; in [2], 35%; in [3] it was 33%; in [4], 0%; in the test with JNK1, 0%. Besides, the “%Inh” value with JNK2 and in the test with JNK3 was 0% each time.

Turning to `CCc1nc(-c2cccc(C)c2)c(-c2ccnc(NCc3ccccc3)c2)s1`, the “%Inh” value in the test on HPK1 came to 0%; in the test with HUNK, 0%; with ICK, 0%; with IGF1R, 0%; in the test on IKK-alpha, 15%; in the test on IKK-beta, 2%. The “%Inh” value in the test with IKK-epsilon was determined as 0%; in the test on INSRR it was 9%; in the test on INSR, 0%; in the test with IRAK1 it was 0%; in the test on IRAK3, 0%; in the test with IRAK4, 0%. The “%Inh” value is 13% in the test with ITK; 7% in test [1]; 31% in [2]; 0% in test [3]; 4% in test [4]; 0% in the test on JNK1. For the same molecule, the “%Inh” value in the test with JNK2 is 8%; in the test on JNK3, 20%.

As to `COc1ccc(Nc2ncc(C#N)c(Nc3ccccc3C(N)=O)n2)cc1N1CCN(C)CC1.Cl` [GSK1558669], the “%Inh” value in the test on HPK1 turned out to be 96.4%; with HUNK it was 0%; in the test on ICK, 97.6%; in the test with IGF1R it was 99.6%; in the test with IKK-alpha, 97.8%; with IKK-beta it was 88%. Moreover, the “%Inh” value in the test with IKK-epsilon came to 93.8%; with INSRR, 100%; in the test on INSR, 99.9%; with IRAK1 it was 99.8%; with IRAK3, 100%; in the test with IRAK4 it was 99.4%. The “%Inh” value with ITK worked out at 99.8%; in test [1], 0%; in [2], 99.9%; in test [3], 99.1%; in test [4] it was 98.8%; in the test on JNK1, 99.5%. The “%Inh” value with JNK2 amounted to 100%; with JNK3, 99.9%.

As to `O=C(NOCC1CC1)c1ccc(F)c(F)c1Nc1ccc(I)cc1Cl`, the “%Inh” value was found to be 12% with HPK1; 0% in the test with HUNK; 100% in the test with ICK; 0% with IGF1R; 46% in the test with IKK-alpha; 35% in the test on IKK-beta. Moreover, the “%Inh” value with IKK-epsilon, in the test on INSRR, in the test with INSR, with IRAK1, with IRAK3 and with IRAK4 was 0% throughout. Moreover, the “%Inh” value (in the test on ITK; in [1]; in [2]; in [3]; in [4]; in the test with JNK1) was 0% in each case. For the same molecule, the “%Inh” value with JNK2 and with JNK3 was 0% each time.

Regarding `Cl.Cl.Cl.Fc1ccc(-c2ncn(C3CCNCC3)c2-c2ccnc(Nc3ccccc3)n2)cc1` [SB-238039], the “%Inh” value with HPK1 (1 µM) is 96.2% and 92.5%; with HUNK (1 µM) it was 61% and 0%; with ICK (1 µM), 0% and 34%; in the test with IGF1R (1 µM) it was 37% and 0%; in the test with IKK-alpha (1 µM), 34% and 0%; with IKK-beta (1 µM), 10% and 0%. Moreover, the “%Inh” value in the test on IKK-epsilon (1 µM) is 0% and 3%; in the test on INSRR, 0%; with INSR it was 15%; in the test with IRAK1 (1 µM), 66% and 0%; in the test with IRAK3, 0%; in the test with IRAK4, 0%. The “%Inh” value in the test on ITK (1 µM) is 5% and 14%; in test [1] (1 µM), 0% and 8%; in test [2] (1 µM), 15% and 0%; in test [3] (1 µM), 44% and 0%; in test [4] it was 0%; in the test with JNK1 (1 µM) it was 97% and 96.3%. Also, the figures for the “%Inh” value in the test on JNK2 and in the test with JNK3 were 100% and 99.8%, respectively.

With `O=C(Nc1n[nH]c2cc(-c3cccc(F)c3)ccc12)C1CC1` [SB-735464], the “%Inh” value in the test on HPK1 turned out to be 0%; with HUNK it was 0%; in the test with ICK, 34%; in the test with IGF1R, 0%; in the test with IKK-alpha it was 25%; with IKK-beta, 37%. In addition, the “%Inh” value in the test with IKK-epsilon is given as 14%; in the test on INSRR it was 2%; in the test with INSR, 9%; in the test on IRAK1 it was 10%; in the test with IRAK3, 0%; in the test with IRAK4 it was 17%. Further, the “%Inh” value is listed as 0% with ITK; 12% in test [1]; 23% in test [2]; 7% in test [3]; 0% in [4]; 23% in the test on JNK1. Besides, the “%Inh” value with JNK2 worked out at 12%; with JNK3 it was 17%.
